These results are taken from PubChem BioAssay (NCATS).

SMILES strings stand for the structures. Records with an inconclusive call do not appear. Unmarked numbers belong to inactive results. Activity calls are given as the source filed them. Calls come from the whole dose curve; as a rule, active = well fitted curve in the direction sought with a large enough effect; inconclusive = small, poorly fitted or top-dose-only effect, or another doubt; inactive = no such curve, though single readings can be large; an effect the other way counts as inactive or inconclusive.

The target of assay [1] is Rap guanine nucleotide exchange factor 3 (Homo sapiens) (UniProt O95398). The assay is described as follows: Confirmatory qHTS for antagonist of cAMP-regulated guanine nucleotide exchange factor 3 (EPAC1) (AID 1645880).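 For activity, negative = inhibition: plate controls were DMSO only for no effect and full effect of the ATA control for full effect.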 Note: nearly all actives have a fitted effect of over 55% in size. Note: potency is the fitted concentration of half-maximal effect. To be noted: EPAC1 Rap1B-BODIPY-GDP exchange, fluorescence; activity, negative = inhibition: at 115 µM (top of the series). The method, boiled down: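 Released BODIPY-GDP fluoresces less than Rap1-bound BODIPY-GDP; the signal is followed at 480/540 nm at 5-min intervals over 30 min, after 5 min at room temperature. Reactions contain 100 nM EPAC1, 250 nM RAP1B-BODIPY-GDP and 50 uM GDP; results are normalized to ATA and DMSO.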
Chain of Rap guanine nucleotide exchange factor 3 (Homo sapiens) (O95398 whole entry, looked up): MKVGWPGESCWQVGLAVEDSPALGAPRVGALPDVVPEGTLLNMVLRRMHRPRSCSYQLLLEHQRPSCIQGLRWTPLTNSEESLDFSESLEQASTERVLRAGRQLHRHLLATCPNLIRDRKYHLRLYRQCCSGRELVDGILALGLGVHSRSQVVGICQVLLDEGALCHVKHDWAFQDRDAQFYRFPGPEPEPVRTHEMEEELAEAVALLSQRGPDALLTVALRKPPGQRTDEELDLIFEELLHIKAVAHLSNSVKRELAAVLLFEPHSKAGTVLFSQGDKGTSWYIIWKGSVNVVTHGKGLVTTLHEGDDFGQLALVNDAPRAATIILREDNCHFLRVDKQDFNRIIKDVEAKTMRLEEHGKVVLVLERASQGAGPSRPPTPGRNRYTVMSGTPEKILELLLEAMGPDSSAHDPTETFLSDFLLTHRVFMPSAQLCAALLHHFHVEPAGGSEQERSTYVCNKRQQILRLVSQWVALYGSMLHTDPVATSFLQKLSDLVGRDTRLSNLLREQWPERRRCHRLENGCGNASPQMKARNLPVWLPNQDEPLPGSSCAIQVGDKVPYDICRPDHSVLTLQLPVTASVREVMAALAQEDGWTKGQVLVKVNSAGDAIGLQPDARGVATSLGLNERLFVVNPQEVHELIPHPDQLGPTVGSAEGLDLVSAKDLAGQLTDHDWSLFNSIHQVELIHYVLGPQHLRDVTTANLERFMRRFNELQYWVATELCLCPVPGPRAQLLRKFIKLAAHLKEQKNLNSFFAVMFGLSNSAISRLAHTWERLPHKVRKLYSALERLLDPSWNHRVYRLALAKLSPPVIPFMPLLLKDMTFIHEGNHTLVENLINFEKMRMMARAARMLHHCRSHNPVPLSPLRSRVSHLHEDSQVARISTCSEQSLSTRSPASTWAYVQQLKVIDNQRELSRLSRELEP

Assay [2] has the same target. The assay is described as follows: Confirmatory qHTS for agonist of cAMP-regulated guanine nucleotide exchange factor 3 (EPAC1) (AID 1645881).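 Note: EPAC1 catalysed release of BODIPY-GDP from Rap1B seen as fluorescence loss; 100% = effect of cAMP agonist control; nearly all actives have a fitted effect of over 75% in size.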
The target of assay [3] is Rap guanine nucleotide exchange factor 4 (Homo sapiens) (UniProt Q8WZA2). The assay is described as follows: Confirmatory qHTS for agonist of cAMP-regulated guanine nucleotide exchange factor 4 (EPAC2) (AID 1645884).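 Note: nucleotide exchange releases bodipy-GDP from Rap1 and this lowers its fluorescence; % is set by controls: 0 for no effect and ±100 for the full control effect; nearly all actives have a fitted effect of over 65% in size.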
Chain of Rap guanine nucleotide exchange factor 4 (Homo sapiens) (Q8WZA2 whole entry, looked up): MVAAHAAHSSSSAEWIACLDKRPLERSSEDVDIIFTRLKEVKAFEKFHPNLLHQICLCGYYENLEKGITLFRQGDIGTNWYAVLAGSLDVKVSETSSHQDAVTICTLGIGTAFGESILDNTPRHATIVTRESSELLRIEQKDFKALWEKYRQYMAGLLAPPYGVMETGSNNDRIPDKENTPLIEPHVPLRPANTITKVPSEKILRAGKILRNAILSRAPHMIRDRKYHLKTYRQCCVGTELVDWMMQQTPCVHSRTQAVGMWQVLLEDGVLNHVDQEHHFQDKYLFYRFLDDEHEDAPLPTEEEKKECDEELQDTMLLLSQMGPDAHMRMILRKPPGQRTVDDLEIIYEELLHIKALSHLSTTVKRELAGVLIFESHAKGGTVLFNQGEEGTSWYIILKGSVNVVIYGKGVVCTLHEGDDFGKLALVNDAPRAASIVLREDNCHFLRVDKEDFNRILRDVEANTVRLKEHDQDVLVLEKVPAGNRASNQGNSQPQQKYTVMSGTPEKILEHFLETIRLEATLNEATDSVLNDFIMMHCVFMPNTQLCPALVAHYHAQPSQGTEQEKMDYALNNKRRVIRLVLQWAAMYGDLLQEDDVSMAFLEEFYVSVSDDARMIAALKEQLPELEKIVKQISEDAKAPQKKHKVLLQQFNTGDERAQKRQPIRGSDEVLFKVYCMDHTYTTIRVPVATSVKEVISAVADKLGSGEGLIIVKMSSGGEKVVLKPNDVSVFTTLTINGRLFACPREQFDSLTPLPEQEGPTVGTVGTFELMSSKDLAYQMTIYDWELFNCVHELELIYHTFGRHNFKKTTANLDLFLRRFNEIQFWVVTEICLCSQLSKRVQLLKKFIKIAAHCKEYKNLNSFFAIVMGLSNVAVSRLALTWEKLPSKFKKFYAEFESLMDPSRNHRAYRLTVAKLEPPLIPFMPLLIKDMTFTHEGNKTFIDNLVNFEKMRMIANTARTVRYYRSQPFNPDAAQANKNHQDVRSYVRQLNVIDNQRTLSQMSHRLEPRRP
Assay [4] concerns the target Rap guanine nucleotide exchange factor 3 (Homo sapiens) (UniProt O95398). The assay is described as follows: Counterscreen qHTS for antagonist of cAMP-regulated guanine nucleotide exchange factor 3 (EPAC1) (AID 1645888). Note: % of control where 0% means no effect. The method, boiled down: (§1)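 Rap1B-BODIPY-GDP 250 nM + GDP 50 uM; cpds 7-pt, final 9.74 nM–152 uM (activator mode) or from 7.32 nM upwards (inhibitor mode); RT; FI 480/540 nm at 5 and 30 min, then ± cAMP, reread.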

For assay [5] the target is unchanged. The assay is described as follows: Counterscreen qHTS for agonist of cAMP-regulated guanine nucleotide exchange factor 3 (EPAC1) (AID 1645889). For activation: % of control where 0% means no effect. Note: nearly all actives have a fitted effect of over 40% in size. Note: potency is the fitted concentration of half-maximal effect. The method, boiled down: as §1

Take `O=C(N/N=C/c1cc(Cl)c(O)c(Cl)c1)c1cc2c(ccc3ccccc32)o1`: the Potency in assay [1] is 60.1 µM (active). Also, the Potency result in assay [2], in assay [3], in assay [4] and in assay [5] was “inactive” each time.

For `CCC(C)(C)C1CCc2c(sc(NC(=O)c3ccccc3C(=O)O)c2C#N)C1` (stereo not given), the Potency in assay [1] was 75.7 µM (active). The Potency entry in assay [2], in assay [3], in assay [4] and in assay [5] was “inactive” in each case.

Consider `O=C(C1CC1)N1c2ccccc2Sc2ccccc21`, for which the Potency entry in assay [1], in assay [2], in assay [3], in assay [4] and in assay [5] was “inactive” throughout.

Consider `CC(C1CC1)N(C(=O)NC1CCS(=O)(=O)C1)c1ccccc1` (stereo not given), for which the Potency entry in assay [1], in assay [2], in assay [3], in assay [4] and in assay [5] was “inactive” throughout.

As for `CCCCOc1ccc(/C=C/C(=O)OCC(=O)NC(=O)NCC(C)C)cc1OCC`, the Potency entry in assay [1], in assay [2], in assay [3], in assay [4] and in assay [5] was “inactive” in each case.

Take `O=c1ccc(-c2ccccc2)nn1Cc1ccc(Cl)cc1`: the Potency entry in assay [1], in assay [2], in assay [3], in assay [4] and in assay [5] was “inactive” each time.

For the molecule `Cc1cc(C)c2sc(N(CCCN(C)C)C(=O)c3ccc(S(=O)(=O)N(C)C4CCCCC4)cc3)nc2c1`, the Potency result in assay [1], in assay [2], in assay [3], in assay [4] and in assay [5] was “inactive” throughout.

Regarding `COc1ccc(/C=C2/SC(=S)N(NS(=O)(=O)c3ccc(C)cc3)C2=O)cc1`, the Potency in assay [1] was 47.8 µM (active). Further, the Potency result in assay [2], in assay [3], in assay [4] and in assay [5] was “inactive” each time.

Regarding `O=C(O)CCSc1nnc(COc2cccc3ccccc23)n1-c1cccc(Cl)c1`, the Potency entry in assay [1], in assay [2], in assay [3], in assay [4] and in assay [5] was “inactive” throughout.

Consider `O=C(c1ccco1)N(Cc1ccccc1)c1cccc([N+](=O)[O-])c1`, for which the Potency result in assay [1], in assay [2], in assay [3], in assay [4] and in assay [5] was “inactive” in each case.

As to `CC(=O)c1cc(C#N)c(N(C)Cc2ccccc2)nc1C`, the Potency entry in assay [1] and in assay [2] was “inactive” each time. The activation in assay [3] is 0.456% [at 17.1 µM, percent relative to cAMP agonist control]; in assay [5], 0.131% [at 30.8 µM]. For the same molecule, the activity change, negative = inhibition in assay [4] is -7.5% [at 30.8 µM].

For the molecule `O=S(=O)(O)c1cc(O)c2cc(Nc3ccccc3)ccc2c1`, the Potency in assay [1] was 37.9 µM (active). Further, the Potency result in assay [2], in assay [3], in assay [4] and in assay [5] was “inactive” throughout.

For `O=C(COc1ccccc1Br)Nc1ccccc1C(F)(F)F`, the Potency result in assay [1], in assay [2], in assay [3], in assay [4] and in assay [5] was “inactive” throughout.

`O=C1c2cccc3cccc(c23)N1Cc1cccc(F)c1`: the Potency result in assay [1] and in assay [2] was “inactive” in each case. In addition, the activation is 7.33% [at 17.1 µM, percent relative to cAMP agonist control] in assay [3] and 26.6% [at 30.8 µM] in assay [5]. Further, the activity change, negative = inhibition in assay [4] was -7.63% [at 30.8 µM].

With `CCCNC(=O)Cn1c(=O)/c(=C/c2ccc(-c3ccc([N+](=O)[O-])cc3)o2)s/c1=C\C(=O)C(C)(C)C`, the values for the Potency in assay [1] and in assay [5] were 37.9 µM (active) and 5.01 µM (active), respectively. For the same molecule, the Potency result in assay [2], in assay [3] and in assay [4] was “inactive” each time.

With `Cc1nnc(SCCn2c(N3CCC(Cc4ccccc4)CC3)nc3c2c(=O)[nH]c(=O)n3C)s1`, the Potency result in assay [1], in assay [2], in assay [3], in assay [4] and in assay [5] was “inactive” in each case.

As for `O=C(N/N=C/c1c(O)n(-c2ccccc2Cl)c(=O)c2ccccc12)C1COc2ccccc2O1` (stereo not given), the Potency in assay [1] is 42.6 µM (active). In addition, the Potency result in assay [2], in assay [3], in assay [4] and in assay [5] was “inactive” each time.

Consider `COc1cc(/C=C2/C(=O)NN(c3ccc(Cl)c(Cl)c3)C2=O)cc([N+](=O)[O-])c1O`, for which the Potency in assay [1] is 6.75 µM (active). Besides, the Potency result in assay [2], in assay [3], in assay [4] and in assay [5] was “inactive” in each case.

As to `CN(C)c1ccc(/C=C(\C#N)c2ccccn2)cc1`, the Potency entry in assay [1], in assay [2], in assay [3], in assay [4] and in assay [5] was “inactive” each time.

With `CC(=O)OC1CSC2c3ccccc3C(=O)N2Cc2sccc21` (stereo not given), the Potency result in assay [1], in assay [2], in assay [3], in assay [4] and in assay [5] was “inactive” throughout.
